Test results published in the supplement of paper PMC13380429.

Test system: Vero E6 infected with SARS-CoV-2
Assay: inhibition of SARS-CoV-2 cytopathic effect; higher = more antiviral protection, active = above 15
Conditions: 48 h

Measured: inhibition of SARS-CoV-2 cytopathic effect

N#Cc1ccc(COC[C@H]2O[C@@H](n3c(NCc4ccc(Cl)c(Cl)c4)nc4c(N)ncnc43)[C@H](O)[C@@H]2O)cc1
inactive: 1 nM 2.98% | 8.33 nM -0.66% | 100 nM -1.89% | 833.33 nM -0.44% | 10000 nM -3.34%

Cc1ccc(S(=O)(=O)NC(=O)NN2CC3CCCC3C2)cc1 (stereo not given) [gliclazide]
inactive: 1 nM 0.85% | 8.33 nM 1.91% | 100 nM 1.12% | 833.33 nM 2.55% | 10000 nM 2.6%

CC(=O)NCC(=O)N[C@H](CCC(=O)O)C(=O)O [N-acetylglycyl-D-glutamic-acid]
inactive: 1 nM 1.3% | 8.33 nM -0.41% | 100 nM -0.4% | 833.33 nM -0.04% | 10000 nM 1.12%

c1ccc(Cn2c(N3CCNCC3)nc3ccccc32)cc1 [lerisetron]
inactive: 1 nM 1.65% | 8.33 nM -0.34% | 100 nM -0.91% | 833.33 nM -3.79% | 10000 nM -5.52%

CCCCc1nc(C)c(CC(=S)N(C)C)c(=O)n1Cc1ccc(-c2ccccc2-c2nnn[nH]2)cc1 [fimasartan]
inactive: 1 nM 0.68% | 8.33 nM -0.83% | 100 nM -1.61% | 833.33 nM 1.46% | 10000 nM -0.45%

O=C1NCCc2[nH]c(-c3ccncc3)cc21
inactive: 1 nM -0.31% | 8.33 nM -0.69% | 100 nM -1% | 833.33 nM -0.56% | 10000 nM -3.45%

C[C@H](Cc1ccc(O)c(O)c1)[C@@H](C)Cc1ccc(O)c(O)c1 [masoprocol]
inactive: 1 nM -3.87% | 8.33 nM 1.69% | 100 nM 2.75% | 833.33 nM -1.7% | 10000 nM 12%

Oc1ccc2[nH]cc(C3=CCNCC3)c2n1
inactive: 1 nM 6.34% | 8.33 nM 6.88% | 100 nM -4.05% | 833.33 nM -1.7% | 10000 nM -2.6%

C[N+]1([O-])[C@@H]2C[C@@H](OC(=O)[C@H](CO)c3ccccc3)C[C@H]1[C@@H]1O[C@@H]12 (stereo not given in full) [scopolamine-N-oxide]
inactive: 1 nM 7.18% | 8.33 nM 4.58% | 100 nM 3.81% | 833.33 nM 13.6% | 10000 nM 3.51%

c1ccc2cc(C3=NCCN3)ncc2c1
inactive: 1 nM 1.6% | 8.33 nM 1.22% | 100 nM 2.06% | 833.33 nM -0.28% | 10000 nM 1.35%

CCCCC/N=c1\ccn(Cc2ccccc2)c2ccccc12
inactive: 1 nM -2.64% | 8.33 nM -0.49% | 100 nM -2.77% | 833.33 nM -0.71% | 10000 nM -9.28%

CC12CC3CC(C)(C1)CC(N)(C3)C2 [memantine]
inactive: 1 nM 0.45% | 8.33 nM 0.23% | 100 nM 1.56% | 833.33 nM 2% | 10000 nM -1.57%

N#CC1(c2ccc(NC(=O)c3cccnc3NCc3ccncc3)cc2)CCCC1 [apatinib]
inactive: 1 nM 1.27% | 8.33 nM 0.67% | 100 nM 0.81% | 833.33 nM 0.23% | 10000 nM -0.18%

CCCCCCCCCCCCCCCC[n+]1ccccc1 [cetylpyridinium]
inactive: 1 nM 1.63% | 8.33 nM 0.22% | 100 nM 1.76% | 833.33 nM -0.25% | 10000 nM -21.9%

CC1(COc2ccc(CC3SC(=O)NC3=O)cc2)CCCCC1 (stereo not given) [ciglitazone]
inactive: 1 nM -1.15% | 8.33 nM -3.35% | 100 nM -1.82% | 833.33 nM 3.16% | 10000 nM 4.02%

CCCCN1CCC(CNC(=O)c2c3n(c4ccccc24)CCCO3)CC1 [piboserod]
inactive: 1 nM -0.67% | 8.33 nM 1.75% | 100 nM 0.6% | 833.33 nM -0.97% | 10000 nM 1.25%

CC(=O)Oc1ccccc1C(=O)Oc1ccccc1C(=O)O [acetylsalicylsalicylic-acid]
inactive: 1 nM -1.51% | 8.33 nM 0.51% | 100 nM 2.44% | 833.33 nM -0.27% | 10000 nM 1.17%

Cc1ccnc(NS(=O)(=O)c2ccc(N)cc2)n1 [sulfamerazine]
inactive: 1 nM 2.3% | 8.33 nM 2.7% | 100 nM -1.58% | 833.33 nM -0.16% | 10000 nM -0.59%

Cc1cccc(-c2[nH]c(C(C)(C)C)nc2-c2ccc3c(c2)OCO3)n1
inactive: 1 nM -0.26% | 8.33 nM -0.29% | 100 nM -0.87% | 833.33 nM -5.24% | 10000 nM -2.91%

Cc1ccc(C(=O)Nc2ccc(CN3CCN(C)CC3)c(C(F)(F)F)c2)cc1C#Cc1cnc2[nH]ncc2c1
inactive: 1 nM 1.62% | 8.33 nM 6.08% | 100 nM 4.44% | 833.33 nM -8.47% | 10000 nM -20.9%

CN/C(=N\CCSCc1nc[nH]c1C)NC#N [cimetidine]
inactive: 1 nM 0.42% | 8.33 nM -1.81% | 100 nM -0.46% | 833.33 nM 2.3% | 10000 nM -1.84%
